According to PubChem BioAssay (NCATS):
Inconclusive results are not listed. Where a call stands in place of a potency, no number is given. Active and inactive are the calls of the source. Calls come from the whole dose curve; as a rule, active = well fitted inhibition curve with a large enough effect; inconclusive = small, poorly fitted or top-dose-only effect; inactive = flat fitted curve, though single readings scatter.

Key:
[1] = qHTS for Inhibitors of Plasmodium falciparum (DD2) proliferation (AID 504314);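 note: parasite DNA measured by SYBR Green fluorescence after red cell lysis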
Procedure, shortened: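 SYBR Green DNA-fluorescence growth assay: infected RBCs at 0.3% parasitemia, 2.5% hematocrit, 72 h compound exposure, 37C, 5% CO2; overnight lysis with dye at RT; normalized to 0.29 uM artemisinin and vehicle.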

[2] = qHTS for Inhibitors of Plasmodium falciparum (7G8) proliferation (AID 504316); note: series mostly up to about 6.7 µM; nearly all actives have a fitted effect of over 65% in size
Procedure, shortened: (§1)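 Parasite growth measured as SYBR Green DNA fluorescence (ex 485, em 535 nm) after overnight lysis following 72 h culture at 37 °C, 0.3% parasitemia, 2.5% hematocrit. Values normalized against DMSO and 0.29 uM artemisinin controls, with plate-stack correction.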

[3] = qHTS for Inhibitors of Plasmodium falciparum (HB3) proliferation (AID 504318); note: nearly all actives have a fitted effect of over 60% in size
Procedure, shortened: as §1

In the case of `CC(=O)[C@]12C[C@@H]3CCCN(C(=O)N[C@@H]1c1ccccc1)[C@@H]32`, the outcome [1] was “inactive”, the outcome [2] was “inactive” and the Potency [3] was “inactive”.

In the case of `COC(=O)C1=C2CCCO[C@H]2[C@@H]2[C@@H](C)[C@H](OC)c3ccccc3[C@@H]12`, the outcome [1] was “inactive” and the outcome [2] was “inactive”.

In the case of `CCOC(=O)[C@]12C[C@@H]3CCN(C(=O)N(C(C)=O)[C@@H]1c1ccccc1)[C@@H]32`, the outcome [1] was “inactive”, the outcome [2] was “inactive” and the Potency [3] was “inactive”.
